# Laboratory results: the supplement of paper PMC11482750
# ± gives the standard deviation of the averaged measurements.
# Compound: CCOC(C)=O [ethyl acetate]
# Test: control-subtracted net OSN firing rate; higher = stronger neuronal activation
# Settings: odorant dilution (vol/vol): 1/100
# Procedure: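 Single sensillum recordings from olfactory sensory neurons. The neurons sit in the maxillary palp or antennal sensilla of D. melanogaster (wild type, mutants, or at1 empty-neuron lines expressing Or42a homologs or the A181D S307P mutant) and of four Scaptomyza species. Each odorant was given as a 1 s pulse from 20 µl loaded on filter paper at 1:100 vol/vol, diluted in mineral oil (γ-hexalactone in DMSO). Spikes were counted in a 0.5 s window starting 0.2 s after onset, background was subtracted, the count was doubled, and the mean solvent-control response was subtracted.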
row,Target,control-subtracted net OSN firing rate [spikes/s]
1,S. pallida pb3a-like,8.67 ± 14
2,S. flava pb3a-like,6.67 ± 11
3,S. hsui pb3b-like,-2.33 ± 2.3
4,Canton-S (D. melanogaster) pb2a,4.57 ± 6.5
5,S. flava pb1b-like,-6.33 ± 12
6,S. pallida pb1a-like,80.3 ± 20
7,Canton-S (D. melanogaster) pb3b,0.333 ± 9.4
8,S. hsui pb2a-like,8 ± 5.1
9,S. pallida pb2a-like,7.33 ± 11
10,Canton-S (D. melanogaster) pb1a,89.1 ± 27
11,Canton-S (D. melanogaster) pb3a,1.33 ± 8.4
12,Canton-S (D. melanogaster) pb2b,4 ± 6.4
13,S. flava pb2a-like,-1.67 ± 5.7
14,S. pallida pb2b-like,9.33 ± 10
15,S. hsui pb3a-like,-4.33 ± 11
16,Canton-S (D. melanogaster) pb1b,-7.33 ± 9.6
17,S. flava pb3b-like,0.333 ± 9.7
18,S. pallida pb1b-like,-12.7 ± 9.3
19,S. hsui pb2b-like,53 ± 37
20,S. hsui pb1b-like,-16.7 ± 9.4
21,S. flava pb1a-like,61.7 ± 23
22,S. pallida pb3b-like,28.7 ± 25
23,S. flava pb2b-like,0.333 ± 7.3
24,S. hsui pb1a-like,98.3 ± 21
